# Only a sample is shown.
# aSyn UTR act = Activators working through SNCA 5'UTR binding (MLPCN). alpha-synuclein 5'UTR reporter, activators screen. activity score, % (tested at 7.5 µM), hits read low. 300,000 compounds, 7.1% hits. AID 1814; in the data active = activity score below about -60%
# * marks the source's active call; other numbers are inactive results.
SMILES,aSyn UTR act
COc1ccc(CN(C(=O)c2cc3ccccc3oc2=O)C2CCCCC2)cc1OC,-64.7*
COc1ccc(-c2cn3cccnc3n2)cc1NS(=O)(=O)c1ccccc1,-98.0*
Cc1ccc(OCC(=O)NC2CCCC2)c(C)c1,-66.6*
Cn1ccnc1SCC(=O)Nc1nc2ccccc2s1,-124.7*
CC(C)Oc1ccc(C(=O)Nc2cccc3cccnc23)cc1,-136.3*
Cc1nc(N)sc1N=Nc1ccccc1C(F)(F)F,-184.2*
CCCCOC(=O)Nc1ccc(C)c(Cl)c1,-163.6*
COc1ccc(/C=C/C(=O)c2ccc(O)cc2)cc1,-196.3*
CCOC(=O)C1(Cc2cccc(Cl)c2)CCCN(C(=O)CN2C(=O)CSC2=O)C1 (stereo unspecified),-75.1*
O=C(Nc1ccc(N2CCN(C(=O)c3cccs3)CC2)cc1)c1ccc([N+](=O)[O-])o1,105.9
Clc1ccc(Sc2cnc3ccccc3n2)cc1,-75.2*
COc1cc(/C=C2\COC/C(=C\c3ccc(O)c(OC)c3)C2=O)ccc1O,102.5
Cc1cc(N/C=C/C(=O)c2ccccc2)ccc1Br,-78.4*
O=C(Nc1ccccn1)c1ccc(COc2ccccc2Cl)o1,-70.9*
N/C(=N\OC(=O)Nc1ccccc1)c1ncc(C(F)(F)F)cc1Cl,-115.3*
c1ccc(CN2CCN(c3nc4ccccc4s3)CC2)cc1,-149.9*
COc1ccc2c(c1OC)C(=O)N1C(C(=O)O)Cc3c([nH]c4ccccc34)C21 (stereo unspecified),-66.3*
CC(C)(C)C(=O)Nc1ccc2oc(-c3cc(F)c(F)cc3Cl)nc2c1,-251.9*
O=C(CCCc1ccccc1)c1ccccc1,-104.9*
Cc1ccc(-c2cc(-c3ccc(C)cc3O)[nH]n2)cc1,-160.0*
O=C(Nc1cc(=O)[nH]c(=O)[nH]1)c1cc(Cl)ccc1Cl,-64.9*
Cn1cccc1C(=O)OCC(=O)Nc1ccc2c(c1)CCC2,-137.8*
COC(=O)C(Cc1ccc(OC(=O)c2ccc(C)cc2)cc1)N1Cc2ccccc2C1=O (stereo unspecified),-66.7*
C=C1c2ccccc2NC(=S)N1Cc1ccc2c(c1)OCO2,-99.0*
Cc1nc(-c2ccccc2)nc2[nH]ccc(=O)c12,-101.5*
SMILES,aSyn UTR act
O=C(Nc1nccs1)c1ccc(-c2ccc(Cl)cc2Cl)o1,-149.2*
COc1ccc(/C=N/NC(=S)Nc2ccccc2[N+](=O)[O-])cc1O,-131.0*
CCOc1ccc(NC2=C(Cl)C(=O)N(Cc3ccccc3)C2=O)cc1,-119.1*
COc1ccc2nc(NC(=O)CSCC(=O)Nc3cc(C)on3)sc2c1,-101.3*
O=C1/C(=C/c2ccco2)CCC1C1CCCC1 (stereo unspecified),-65.7*
CCCCCNc1nc(-c2ccccc2)cs1,-168.5*
CCCOc1ccc(-c2nnc(N)s2)cc1,-136.0*
COc1ccc(-c2cn3cc(Cl)ccc3n2)cc1OC,-239.0*
Cc1cc(N2CCOCC2)nc2ccc(NC(=O)CCC(=O)N3CCN(c4cccc(C(F)(F)F)c4)CC3)cc12,-71.7*
CCC(=O)Nc1nonc1-c1nc2ccccc2n1Cc1cccc2ccccc12,67.3
Cc1ccc(O)c(C2=Nc3ccccc3C2(C)C)c1,-156.8*
Cc1cccn2cc(-c3cccc(NC(=O)c4cccs4)c3)nc12,-73.2*
O=C(Nc1cccc(-c2cn3c(n2)SCC3)c1)c1ccc2ccccc2n1,-141.0*
CCOc1cc(/C=N/NC(N)=S)cc(Br)c1OCc1ccccc1C,-73.7*
Clc1ccc(OCc2nc3ccccc3[nH]2)cc1,-139.2*
COc1ccc(-c2cc3ccc(O)cc3oc2=O)cc1,-63.6*
Cn1c(O)c(/C=N/NC(=O)c2cc3ccccc3cc2O)c2ccccc21,-83.5*
C#CCOCCOCCOCCNc1nc(N2CCN(C(=O)CCCCCCCCCCNC(=O)[C@H](CO)n3cc(CCCSC)nn3)CC2)nc(N2CCN(C(=O)CCCCCCCCCCNC(=O)[C@H](CCCCN)n3cc(C[C@@H](C)CC)nn3)CC2)n1,110.1
COC(=O)c1sc(-c2cccs2)cc1N,-85.6*
COc1ccc(-c2coc3cc(OC)cc(O)c3c2=O)cc1,-129.8*
Cc1c(O)c(=O)ccn1Cc1ccccc1,68.1
S=C(NCC1CCCO1)Nc1ccc(Cl)cc1 (stereo unspecified),-72.2*
CCOC(=O)c1c(C)nc2sc(C(=O)Nc3ccc(C(C)=O)cc3)c(N)c2c1-c1ccc(OC)cc1,-90.3*
O=C(Nc1nnc(C2CC2)s1)C1Cc2ccccc2CN1S(=O)(=O)c1ccccc1F (stereo unspecified),-177.8*
COc1ccc(Cn2c(SCC#N)nc3ccc(N4CCOCC4)cc3c2=O)cc1,-88.5*
SMILES,aSyn UTR act
Brc1ccc(N=NNc2ccccc2)cc1,-188.4*
O=C(Nc1ccc(N2CCCCC2)cc1)c1cncc(Br)c1,-128.4*
Nc1ccccc1SC1CC(=O)N(c2ccc3c(c2)OCCO3)C1=O (stereo unspecified),-78.1*
Cc1ccc(C(=O)Nc2cccc(C(=O)O)c2)cc1,86.9
Cc1ccc(C(=O)CCc2ccc(N)cc2)cc1,-77.3*
Clc1cccc2sc(-c3nnc(-c4ccccc4)o3)c(Cl)c12,-136.9*
CC(=O)Nc1cccc(C(=O)/C=C/c2ccc(/C=C/C(=O)c3cccc(NC(C)=O)c3)cc2)c1,-128.9*
N#Cc1ccsc1NC(=O)COC(=O)c1ccc2ccccc2c1,-203.3*
Cc1ccc(C(=O)N/N=C2\CCCc3ccccc32)c(C)c1,-160.6*
COc1cccc(/C=N/n2c(=O)[nH]c3ccccc32)c1OC,-163.7*
O=C(NCCc1ccc(Cl)cc1)c1ccc(Br)s1,-180.1*
O=C(Nc1nccs1)c1cc(-c2ccncc2)nc2ccccc12,-67.1*
CCC(=O)N1CCc2cc(-c3csc(NC(=O)c4ccco4)n3)ccc21,-76.7*
O=C(N/N=C/c1c[nH]c2ccccc12)c1sc2ccccc2c1Cl,-68.8*
S=C(NCCc1ccccc1)Nc1ccc(Br)cc1,-126.4*
COC(=O)c1ccc(N/C=C\C(=O)c2ccc3c(c2)OCO3)cc1,-133.3*
Cc1ccc(CNC(=O)Cc2cccs2)cc1,-69.7*
Cc1cccc(N=C/C(C(=O)C(F)(F)F)=C(\O)c2ccco2)c1,-167.0*
Cc1c(NC(=O)c2cc(C3CC3)on2)c(=O)n(-c2ccccc2)n1C,-61.7*
OC(COc1ccc2ccccc2c1Cl)CN1CCOCC1 (stereo unspecified),-150.4*
CCCCOc1ccc(CSC2=NCCN2)cc1[N+](=O)[O-],-82.0*
CC(C)N1C(=O)CN(C2CCCCCC2)C(=O)C1c1ccccc1F (stereo unspecified),-140.3*
COc1ccccc1/C=C/C=N/NC(=O)c1ccco1,-111.6*
Cc1ccc(NC(=O)c2ccc3ccccc3n2)nc1,-162.8*
Clc1nc(-c2ccccc2)ncc1Oc1ccccc1,-64.0*
SMILES,aSyn UTR act
Nc1ccc(Br)cc1-c1nc2ccccc2[nH]c1=O,-102.0*
O=C(NCc1cccs1)Nc1cccc(Cl)c1,-120.0*
CC(=O)Nc1ccc(OCc2nnc(-c3ccc(Cl)cc3)o2)cc1,-95.6*
COc1cc(NC(=O)c2cc3nc(C)cc(C)n3n2)c(OC)cc1Cl,-213.9*
Cc1noc(C)c1C(=O)Nc1nc2ccc(Cl)cc2s1,-82.5*
CCOc1ccc(N=c2scc(-c3ccccc3)n2CCO)cc1,-103.5*
Cc1cc(N2CCCCCC2)nc2ccc(F)cc12,-63.6*
N=C(N)SCc1ccc(Cl)cc1Cl,-71.0*
COc1cc(C(=O)N/N=C/c2ccsc2C)cc(OC)c1OC,92.1

# Screening data deposited in PubChem by Broad Institute.
